Assay results as given in PubChem BioAssay AID504908 (NMMLSC, 2011).
Values joined by “and” are separate entries in the source; they are usually repeats but may differ in a detail not shown here. Equal values may be shown once. Out of some 1,300 compounds screened, about 25 (2%) were called active.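 Rule for the calls: active = inhibition above a set limit, roughly 3 SD of non-fluorescent compound noise (cut at about 38% in these data); inactive = inhibition at or below that limit.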 A selection follows.

molecular target: AP-2 complex subunit beta (Homo sapiens) (UniProt P63010); experiment: beta-arrestin/AP2 interaction blockers, retest – biochemical, cherry pick 1, flow cytometry beads, confirmation (AID 504908); conditions: GST-AP2 beads, FITC arrestin peptide binding, at 10 µM, active compounds read high, GST-fused beta2-adaptin appendage, R879A mutant;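 note: loss of bead fluorescence from 50 nM FITC arrestin peptide bound to appendage; 0% = negative control wells and 100% = excess unlabelled arrestin peptide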
Sequence (P63010 whole entry, looked up, the tested form may be a part, one chain of several): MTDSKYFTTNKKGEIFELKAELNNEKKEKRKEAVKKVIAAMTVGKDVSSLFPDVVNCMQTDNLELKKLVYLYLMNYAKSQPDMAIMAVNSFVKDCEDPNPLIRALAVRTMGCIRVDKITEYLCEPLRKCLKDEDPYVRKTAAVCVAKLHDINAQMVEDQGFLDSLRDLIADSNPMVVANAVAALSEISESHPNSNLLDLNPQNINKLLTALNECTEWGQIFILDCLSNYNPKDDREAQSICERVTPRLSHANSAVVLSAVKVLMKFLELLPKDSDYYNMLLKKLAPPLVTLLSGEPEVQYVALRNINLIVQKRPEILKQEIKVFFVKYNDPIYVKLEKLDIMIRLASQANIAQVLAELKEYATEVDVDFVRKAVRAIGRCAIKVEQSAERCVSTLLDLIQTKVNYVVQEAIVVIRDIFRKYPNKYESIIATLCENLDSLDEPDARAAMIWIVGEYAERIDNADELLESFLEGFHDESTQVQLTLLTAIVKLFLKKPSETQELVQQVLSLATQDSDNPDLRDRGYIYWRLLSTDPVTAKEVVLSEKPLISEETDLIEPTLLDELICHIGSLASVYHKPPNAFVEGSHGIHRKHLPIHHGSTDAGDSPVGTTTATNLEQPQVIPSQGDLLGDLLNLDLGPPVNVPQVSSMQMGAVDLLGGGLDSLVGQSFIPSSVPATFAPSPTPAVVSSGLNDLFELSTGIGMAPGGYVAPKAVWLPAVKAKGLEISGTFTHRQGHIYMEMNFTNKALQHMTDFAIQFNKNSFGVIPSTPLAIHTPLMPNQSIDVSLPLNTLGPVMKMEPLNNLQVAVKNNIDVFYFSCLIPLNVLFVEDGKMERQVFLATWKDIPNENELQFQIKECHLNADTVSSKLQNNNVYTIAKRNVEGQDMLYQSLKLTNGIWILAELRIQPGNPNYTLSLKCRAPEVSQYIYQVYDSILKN

inhibition, inactive:
CN(C(=O)COC(=O)c1cc(=O)[nH]c2ccccc12)C1CCCCC1 -1.7%, Cc1ccc(CN2C(=O)CCC2C(=O)NCCCN2CCCCC2C)cc1 (centres undefined) 10.8%, CC(NC(=O)c1cc2cc(Cl)ccc2oc1=N)c1ccccc1 (centres undefined) -6.34%, COC(=O)c1cc(NC(=O)c2nn(C)c(=O)c3ccccc23)cc(C(=O)OC)c1 -5.22%, COc1ccc(CCNc2ncnc3c2nnn3Cc2ccccc2)cc1 -10.5%, CCn1c(=O)n(CC)c2cc(N3CCCC3)c(NC(=O)c3ccccc3Br)cc21 -0.2%, CC(NCCc1ccc(S(N)(=O)=O)cc1)C(=O)NCc1ccccc1 (centres undefined) 5.93%, O=C(C1CCCO1)N1CCN(S(=O)(=O)c2ccc(Br)cc2)CC1 (centres undefined) -1.61%, Cc1ccc(CNC(=O)C2CC(=O)N(C3CCCCCCC3)C2)cc1 (centres undefined) -8.23%, Cc1ccc(S(=O)(=O)N2CCCCC2)cc1NC(=O)c1cccnc1 -9.09%, NC(=O)C1CCN(C(=O)CC2C(=O)NCCN2Cc2cccc(Oc3ccccc3)c2)CC1 (centres undefined) 0.55%, CCCc1ccc(-c2csc(NC(=O)Cc3cccs3)n2)cc1 8.55%, Cc1cccc(Nc2ccccc2C(=O)NCc2ccco2)c1C 6.33%, Cc1ccc(S(=O)(=O)N2CCN(C(=O)c3ccccc3-c3nc4ccccc4s3)CC2)c(C)c1 15.9%, COc1cc2c(cc1NC(=O)COC(=O)/C=C/c1ccccc1)oc1ccccc12 -9.67%, Cc1ccc(Nc2ccc(C(N)=O)cc2[N+](=O)[O-])cc1 -3.07%, CC(C)C[C@H](NC(=O)N1CCn2c1nc1ccccc12)C(=O)NC1CC1 9.68%, Cc1ccc(C)c(NC(=S)NNC(=S)Nc2ccc(C(C)C)cc2)c1 -5%, Cc1cccc(C)c1NC(=O)C(Cl)C(=O)c1ccccc1 (centres undefined) 8.36%, CC(C)c1nnc(NC(=O)CCC(=O)N2CCN(c3cccc(Cl)c3)CC2)s1 1.25%, Cc1cccc(NC(=S)NC(=O)c2ccc(Br)o2)c1 -4.95%, CC(=O)NCCNC(=O)c1cc(-c2cccc3ccccc23)nc2ccccc12 -1.13%, CCOC(=O)N1CCN(C(=O)CNC(=O)Cc2ccc(Cl)cc2)CC1 -12.2%, Brc1ccccc1C1Nc2cccc3cccc(c23)N1 14.3%, O=C(NCc1ccco1)c1ccc(CS(=O)(=O)Cc2ccc(F)cc2)o1 3.68%, CCOc1ccc(C(=O)NC2CCN(CC(=O)NCc3cccs3)CC2)cc1 -3.4%, Cc1ccc(S(=O)(=O)/N=C(/Nc2ccccn2)c2ccc(Cl)cc2)cc1 13.7%, CC(Oc1ccccc1)C(=O)NN1Cc2ccccc2C1=N (centres undefined) -3.2%, Cn1c(=O)c([N+](=O)[O-])c(Oc2ccccc2)c2ccccc21 2.7%, CCC(C(=O)OC)n1cnc2c(oc3ccccc32)c1=O (centres undefined) -3.46%, CN(C)c1ccc(NC(=O)c2ccncc2)c2ccccc12 -3.42%, COc1ccc(/C=C2\SC(=S)N(CCC(=O)Nc3ccccn3)C2=O)cc1OC 17.1%, CCC(=O)Nc1nc2ccccc2n1Cc1ccccc1C -4.23%, O=C(NCC1(N2CCCCC2)CCCCC1)c1cccc(S(=O)(=O)Nc2ccccc2Cl)c1 -1.26%, COC(=O)C1CC2=C(CC(C)(C)CC2=O)N(c2ccccc2)C1=O (centres undefined) -13.1%, CN1C(=O)/C(=C/c2ccco2)SC1=Nc1cccc(C(=O)O)c1 9.02%, Cc1cc(C(=O)Nc2ccc(C)c(S(=O)(=O)N3CCOCC3)c2)c2ccccc2n1 7.91%, COc1cccc(-n2c(SCC(=O)c3c[nH]c4ccccc34)nc3ccccc3c2=O)c1 11.3%, Cc1cc(C)cc(Oc2nc3c(C)cccn3c(=O)c2/C=C(\C#N)C(=O)NC2CCS(=O)(=O)C2)c1 (centres undefined) 7.24%, Cc1ccc(C2(C)NC(=O)N(CC(=O)Nc3ccccc3C(=O)N3CCCCC3)C2=O)cc1 (centres undefined) 0.91%, Cc1cc(C(=O)OCC(=O)c2c(N)n(C)c(=O)n(C)c2=O)c(C)o1 -0.6% and 1.98%, NS(=O)(=O)c1ccc2nc(NC(=O)C3=COCCO3)sc2c1 3.87%, C/C(=N\Nc1ccc([N+](=O)[O-])cc1)c1ccc(-n2nncc2C(C)(C)C)cc1 -0.82%, COc1cc2c(cc1OC)CN(C(=O)c1cc(=O)c3ccccc3o1)CC2 -9.22%, Cc1ccc(OCCCCc2c(C)n[nH]c2C)cc1 4.8%, COCCNC(=O)Nc1ccc2nc(-c3ccco3)c(-c3ccco3)nc2c1 34%, Cc1ccc(OCCCC(=O)Nc2ccc3c(c2)OCCO3)cc1 -5.58%, Cc1ccc(Cl)cc1-c1ccc(/C=N/n2cnnc2)o1 -9.15%, CC(C)(C)c1ccc(C(=O)NCCn2c(N)c(C#N)c3nc4ccccc4nc32)cc1 6.81%, Cn1c(=O)c2c(nc(N/N=C/c3cccs3)n2Cc2ccc(Br)cc2)n(C)c1=O 1.14%, CC(CN1CCCCC1)OC(=O)c1ccccc1Cl (centres undefined) 7.67%, CCOc1ccc(-c2nnc(-c3ccco3)o2)cc1 11.9%, O=c1[nH]c2ccccc2n2c(-c3ccccc3)nnc12 20.4%, O=C(c1ccc(S(=O)(=O)NCc2ccco2)cc1)N1CCN(c2ccccc2)CC1 1.61%
